Source: PubChem
SMN2 splice up = increases expression of the SMN2 splice variant; Potency, µM (titrated, usually from 46.1 µM), inactives show at the top dose activity change, positive = activation, usual class: activators; HEK293 SMN2-luciferase splicing reporter, luminescence, 30-36 h; actives 2.8% (n = 210,000); further: % of control where 0% means no effect; nearly all actives have a fitted effect of over 55% in size
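HEK293 cells carry an SMN2 minigene-luciferase reporter in which exon 7 inclusion puts luciferase in frame. Cells were seeded at 2000 cells/well, attached for 10-12 hours, then exposed to compounds for 30-36 hours at 37C before ONE-Glo luminescence.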
NPC1 promoter act = NPC1 promoter activation; Huh7 NPC1 promoter luciferase reporter, 24 h; Potency, µM (top dose mostly 9.22 µM), without a hit: at the top dose activation, hits mostly activators; actives 2.4% (n = 320,000); AID 485313; further: % of control where 0% means no effect; nearly all actives have a fitted effect of over 60% in size
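Luminescence from an NPC1 promoter-driven luciferase reporter in stably transfected Huh7 cells was measured after 24 h compound treatment at 37 °C, followed by 10 min ambient incubation with luciferase detection reagent.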
ELG1 genotox = inducers of genotoxicity in HEK293T ELG1-luciferase cells; HEK293T ELG1-luciferase reporter, luminescence, 16 h; Potency, µM (doses to about 46 µM), without a hit: top-dose activity change, positive = activation, most hits filed as activators; actives 1.3% (n = 330,000); AID 504466; further: % of control where 0% means no effect; nearly all actives have a fitted effect of over 60% in size
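Genotoxicity was scored as increased ELG1-luciferase reporter signal, measured by ONE-Glo luminescence (30 min, room temperature). Compound or vehicle exposure of the HEK293T reporter cells lasted 16 hr at 37°C.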
Rab9 promoter act = Rab9 promoter activation; Huh7 Rab9 promoter-luciferase reporter, luminescence, 24 h; Potency, µM (doses to about 9.22 µM), inactives show at the highest dose activation, negative = inhibition, hits mostly activators; actives 2.8% (n = 320,000); AID 485297; further: % of control where 0% means no effect; nearly all actives have a fitted effect of over 60% in size
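Huh7 cells stably carrying Rab9 promoter–luciferase reporter, plated 1500 cells/well, compound added after 2 h and incubated 24 h at 37 °C; luciferase luminescence then read after 10 min with detection reagent.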
FLuc counter = counter-screen for miR-21 project: firefly luciferase inhibitors or activators. P08659. purified FLuc, Km substrates, luminescence inhibition. Potency, µM (doses to about 57.5 µM), for the others: at the top dose activity change, negative = inhibition, hits mostly inhibitors. actives 6.9% (n = 360,000). AID 588342;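 further: plate controls were vehicle for no effect and reference inhibitor for full effect; nearly all actives have a fitted effect of over 55% in size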
Target sequence (P08659 whole entry, looked up): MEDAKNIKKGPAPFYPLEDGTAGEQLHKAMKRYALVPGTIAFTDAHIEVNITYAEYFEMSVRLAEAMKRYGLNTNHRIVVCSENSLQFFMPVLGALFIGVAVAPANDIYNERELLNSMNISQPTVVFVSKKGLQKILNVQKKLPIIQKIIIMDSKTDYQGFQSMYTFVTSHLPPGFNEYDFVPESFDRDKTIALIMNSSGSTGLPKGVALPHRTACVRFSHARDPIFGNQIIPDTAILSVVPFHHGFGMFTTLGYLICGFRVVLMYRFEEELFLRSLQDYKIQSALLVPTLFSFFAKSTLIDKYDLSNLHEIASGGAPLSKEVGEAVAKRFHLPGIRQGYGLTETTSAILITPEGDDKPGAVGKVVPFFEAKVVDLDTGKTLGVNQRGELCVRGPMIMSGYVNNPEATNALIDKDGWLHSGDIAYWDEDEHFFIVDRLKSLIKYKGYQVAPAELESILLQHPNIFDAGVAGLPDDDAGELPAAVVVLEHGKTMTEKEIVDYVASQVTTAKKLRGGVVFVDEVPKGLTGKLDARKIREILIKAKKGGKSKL
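Biochemical qHTS of compounds, final roughly 60 µM downward over six points, against 10 nM purified firefly luciferase using Km concentrations of substrates (10 uM D-luciferin, 10 uM ATP) in Tris acetate pH 7.5 buffer; luminescence output.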
Luc counter = counter-screen: inhibitors of Kinase-Glo firefly luciferase; Kinase-Glo luciferase, ATP luminescence, 8 min; Potency, µM (top dose mostly 38.3 µM), for inactives: top-dose activity change, negative = inhibition, usual class: inhibitors; actives 0.28% (n = 200,000); AID 1379; further: on the % scale 0 is the no-effect control and ±100 the full control effect; nearly all actives have a fitted effect of over 60% in size
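Light output from Kinase-Glo luciferase with luciferin and 10 uM ATP in 50 mM imidazole pH 7.2, KCl, MgCl2, Tween 20, BSA; compound pin-delivered, 8-min ambient incubation, then luminescence read.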
Active calls of the source: *; ? = inconclusive; . = not tested or not shown; [ ] = dose if it differs, or a comment. In the library only some 7.4% were active in any assay of this set; here they are far more common. The call rests on the fitted dose curve; in most records, active means well fitted curve in the direction sought with a large enough effect; inconclusive means small, poorly fitted or top-dose-only effect, or another doubt; inactive means no such curve, though single readings can be large; an effect the other way counts as inactive or inconclusive. Potency means the concentration at half of the fitted maximal effect.

SMILES	SMN2 splice up	NPC1 promoter act	ELG1 genotox	Rab9 promoter act	FLuc counter	Luc counter
O=C(CNC(=S)NC(=O)c1ccccc1)c1ccccc1	?	15%	16%	6%	17µM*	-2%
Cc1cccc(NC(=O)CSc2nnc(NC(=O)c3ccco3)s2)c1	22%	0%	-5%	18%	13µM*	-2%
Cc1nc(-c2ccc(NC(=O)C3CCCCC3)cc2)cs1	25µM*	3.2µM*	2.3µM*	2.8µM*	2.1µM*	10%
COc1ccc(C)cc1NC(=O)N1CCCn2nc(C)cc21	.	.	.	.	-1%	.
CCCc1cc(=O)n2[nH]c(-c3cccc(Br)c3)cc2n1	.	2.8µM*	?	?	5.4µM*	.
Cc1cccc(-n2ncc3c(NCCCn4ccnc4)ncnc32)c1	7.1µM*	27%	?	?	?	5%
CCOC(=O)CC(NC(=O)c1cc2c(=O)n3cccc(C)c3nc2s1)c1ccc(OCC)c(OC)c1 (stereo unspecified)	6%	.	.	.	2%	.
COc1cccc(-c2noc(C3CCCN(C(=O)c4cccc(F)c4)C3)n2)c1 (stereo unspecified)	.	14%	1%	5%	-15%	.
COc1ccc(-c2noc(CC(=O)Nc3cc(OC)ccc3OC)n2)cc1	.	.	.	.	-13%	.
CC(/C=C/c1ccccc1F)=N\NC(=O)c1ccccc1	16µM*	?	?	3.2µM*	17µM*	-1%
CC12COC3(C(=O)Nc4ccc5ccccc5c4)CC1CCC32C (stereo unspecified)	11µM*	?	?	?	15µM*	4%
CCOc1ccc(NC(=O)c2ccncc2)cc1	-13%	13%	?	4%	?	-2%
Cc1ccccc1C(=O)N(Cc1sccc1C)C1CCS(=O)(=O)C1 (stereo unspecified)	6%	.	.	.	-4%	.
CCc1ccc(NC(=O)C2CCCCC2C(=O)O)cc1 (stereo unspecified)	-1%	-2%	-1%	-1%	-5%	5%
Cc1cccc(NC(=O)Nc2ccc3c(c2)CCC3)c1	.	2µM*	?	1.8µM*	3µM*	.
Cc1cccc(C(=O)O/N=C(\N)c2ccc(Br)cc2)c1	28%	0.56µM*	11µM*	0.71µM*	3µM*	-8%
N#Cc1c(NC(=O)c2ccc(-c3ccccc3[N+](=O)[O-])o2)sc2c1CCCC2	-30%	-2%	1%	14%	11µM*	1%
c1ccc(Nc2nc(-c3ccccn3)cs2)cc1	13µM*	.	.	.	3.8µM*	-3%
CCC(=O)NCCc1nc2cc(NC(=O)c3cccc([N+](=O)[O-])c3)ccc2n1C	.	?	?	3.5µM*	?	.
COc1ccc(CC(=O)N(Cc2nc(-c3ccc(C)cc3)no2)C(C)C)cc1	-36%	.	.	.	-1%	.
c1ccc2oc(SCc3nc4ccccc4s3)nc2c1	?	.	.	.	4.8µM*	-8%
Cc1cc(C)n2cc(CSc3nnc(SCc4cn5c(C)cc(C)nc5n4)s3)nc2n1	12%	2%	-1%	-4%	-1%	-3%
COc1cc(-c2ncc3ccccn23)cc(OC)c1OC	25%	1%	10%	-3%	-1%	0%
COC(=O)C1=C(C)[C@H](O)[C@@H](C)[C@](C)(c2cc(OC)c(C)c(OC)c2COc2ccccc2)O1	-8%	.	.	.	.	0%
COc1ccc2c(c1)C(=O)/C(=C/C=C/c1ccccc1)CC2	11µM*	?	5%	?	9.5µM*	-5%
SMILES	SMN2 splice up	NPC1 promoter act	ELG1 genotox	Rab9 promoter act	FLuc counter	Luc counter
CCOC(=O)C(CCc1ccccc1)NC(C)C(=O)N1CCCC1C(=O)O (stereo unspecified)	4%	.	.	.	.	-3%
Cc1noc(C)c1C(=O)Nc1ccc(N(C)C)cc1	.	6%	16%	4%	1%	.
CSc1ccccc1NC(=O)Nc1cccc(Cl)c1	19%	11%	1%	13%	24µM*	-14%
O=C(OCC(=O)N1CCN(C(=O)c2ccco2)CC1)c1cc(-c2cccc(Br)c2)nc2ccccc12	-12%	1%	-23%	-6%	9.5µM*	-2%
Nc1ccccc1-c1nc2ccccc2s1	?	?	?	4µM*	11µM*	3%
CC(C)(C)c1csc(NC(=O)c2ccncc2)n1	-64%	-7%	-5%	-6%	?	-2%
CCc1nnc(NC(=O)CSc2nnnn2C)s1	14%	-2%	-3%	2%	0%	-1%
CC1CCCN(CCCNC(=O)c2ccc3c(c2)N(Cc2cccc(Cl)c2)C(=O)c2ccccc2S3(=O)=O)C1 (stereo unspecified)	.	.	.	.	0%	.
CCOC(=O)CSc1nc2cc(OCC)ccc2cc1C#N	22µM*	?	8.2µM*	2.8µM*	4.3µM*	-2%
COc1ccc(C)cc1N=Nc1ccc(O)c2ncccc12	-97%	-20%	14%	-25%	-16%	-5%
CC(=O)Nc1ccc2c(c1)OCCOCCOc1cc(NC(C)=O)ccc1OCCO2	.	0%	-6%	8%	5%	.
Cn1ccsc1=NC(=O)c1cccc(OC(F)F)c1	.	3.5µM*	?	?	15µM*	.
O=C(c1cc(-c2ccncc2)nc2ccc(Br)cc12)N1CCN(c2ccccn2)CC1	-28%	.	.	.	17µM*	13%
CCCOC(=O)Nc1nc2ccccc2o1	?	2.2µM*	?	2.5µM*	13µM*	-10%
CCOC(=O)Cc1c(C)nc2cc(-c3ccc(Cl)cc3)[nH]n2c1=O	13%	3%	?	14%	?	1%
CC(=O)Oc1ccc(C(=O)Cc2ccc3ccccc3n2)c(O)c1C	?	?	?	?	5.4µM*	-9%
CCOC(=O)c1sc2nc3c(cc2c1N)COC(C)(CC)C3 (stereo unspecified)	10µM*	0.79µM*	?	0.79µM*	1.3µM*	-8%
COC(=O)c1sc2nc(C)cc(C)c2c1N	.	0%	7%	17%	?	-3%
CCCNC(=S)NNC(=O)c1cc(-c2cccnc2)nc2ccccc12	.	-1%	-2%	-9%	19µM*	.
COc1ccc(Nc2cnn(-c3nc4ccccc4s3)c(=O)c2Cl)cc1	10µM*	?	?	?	11µM*	?
FC(F)(F)c1cc(Cl)c2nnc(-c3cccnc3)n2c1	.	3%	3%	6%	1%	.
CCOC(=O)c1ccccc1NC(=O)c1sc2ncn(Cc3cccc(F)c3)c(=O)c2c1C	.	.	.	.	-2%	.
COc1ccc(C(=O)COC(=O)/C=C/c2ccccc2[N+](=O)[O-])cc1	.	.	0%	.	.	.
CCOC(=O)c1c(NC(=O)c2cc(=O)c3cc(C)ccc3o2)sc2c1CCCC2	-3%	.	.	.	0%	.
